Source: PubChem BioAssay (Tox21)
Records with an inconclusive call do not appear. Where a call stands in place of a potency, no number is given. Calls of active or inactive are those of the source. Unless noted, the call rests on the fitted dose curve; in most records, active means well fitted curve in the direction sought with a large enough effect in the repeat runs; inconclusive means weak or mixed curves; inactive means no such curve, though single readings can be large; an effect the other way counts as inactive or inconclusive.

Experiments:
[1] = target: Aryl hydrocarbon receptor (Homo sapiens) (UniProt P35869); assay: qHTS assay to identify small molecule that activate the aryl hydrocarbon receptor (AhR) signaling pathway (AID 743085);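 further: HG2L7.5c1 human HepG2 liver cells with stably integrated DRE-driven firefly reporter; series mostly up to about 70 µM; nearly all actives have a fitted effect of over 15% in size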
Sequence of Aryl hydrocarbon receptor (Homo sapiens) (P35869 whole entry, looked up): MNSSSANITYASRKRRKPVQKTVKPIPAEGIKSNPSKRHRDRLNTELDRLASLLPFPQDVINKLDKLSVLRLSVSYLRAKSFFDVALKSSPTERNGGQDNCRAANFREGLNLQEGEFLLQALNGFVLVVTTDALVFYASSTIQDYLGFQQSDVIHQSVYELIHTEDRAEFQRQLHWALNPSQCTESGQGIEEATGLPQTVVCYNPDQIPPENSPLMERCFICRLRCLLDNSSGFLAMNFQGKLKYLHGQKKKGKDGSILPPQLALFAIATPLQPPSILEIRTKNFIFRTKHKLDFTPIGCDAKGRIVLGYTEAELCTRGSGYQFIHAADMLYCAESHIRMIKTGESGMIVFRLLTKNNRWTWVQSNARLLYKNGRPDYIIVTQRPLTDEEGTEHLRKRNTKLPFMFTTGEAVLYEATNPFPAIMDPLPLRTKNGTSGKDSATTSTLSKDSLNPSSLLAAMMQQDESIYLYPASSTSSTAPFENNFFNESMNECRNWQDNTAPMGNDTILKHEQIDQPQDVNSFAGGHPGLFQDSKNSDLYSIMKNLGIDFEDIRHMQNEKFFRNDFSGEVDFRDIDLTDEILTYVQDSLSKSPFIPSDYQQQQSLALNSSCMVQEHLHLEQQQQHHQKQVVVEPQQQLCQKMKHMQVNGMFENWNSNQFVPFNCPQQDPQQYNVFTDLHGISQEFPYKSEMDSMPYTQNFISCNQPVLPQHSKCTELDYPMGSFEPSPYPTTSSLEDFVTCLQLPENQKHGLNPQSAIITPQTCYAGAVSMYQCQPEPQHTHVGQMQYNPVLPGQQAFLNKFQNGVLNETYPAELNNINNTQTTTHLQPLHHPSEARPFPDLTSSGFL
Procedure, shortened: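 A multiplexed format paired cell viability (CellTiter-Fluor fluorescence) with AhR-dependent luciferase output (ONE-Glo luminescence) in the same wells of HepG2 DRE-luc cells after 24 h compound exposure at 37C.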

[2] = target: Peroxisome proliferator-activated receptor gamma (Homo sapiens) (UniProt P37231); assay: qHTS assay to identify small molecule agonists of the peroxisome proliferator-activated receptor gamma (PPARg) signaling pathway (AID 743094; active means well fitted activation curve with a large enough effect in the signal ratio in the repeat runs, not every such curve was filed as active; the % refers to the signal ratio)
Sequence of Peroxisome proliferator-activated receptor gamma (Homo sapiens) (P37231 whole entry, looked up): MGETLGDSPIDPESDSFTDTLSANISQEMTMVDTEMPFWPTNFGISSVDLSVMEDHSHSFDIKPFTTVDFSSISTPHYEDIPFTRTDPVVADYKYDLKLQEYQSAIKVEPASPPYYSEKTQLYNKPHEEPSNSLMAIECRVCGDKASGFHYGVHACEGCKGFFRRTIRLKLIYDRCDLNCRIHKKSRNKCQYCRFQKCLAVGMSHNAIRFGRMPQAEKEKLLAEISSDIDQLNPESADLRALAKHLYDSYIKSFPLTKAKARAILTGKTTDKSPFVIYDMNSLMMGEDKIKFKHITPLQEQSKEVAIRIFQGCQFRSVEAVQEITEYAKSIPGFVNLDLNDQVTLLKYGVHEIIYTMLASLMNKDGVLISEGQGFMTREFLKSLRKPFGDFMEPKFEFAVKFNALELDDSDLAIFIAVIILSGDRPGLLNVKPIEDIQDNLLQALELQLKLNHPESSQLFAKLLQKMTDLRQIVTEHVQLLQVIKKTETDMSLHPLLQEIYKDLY
Procedure, shortened: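 Stably transfected HEK293H cells (GeneBLAzer PPARg UAS-bla) were incubated with test substances for 17 h at 37C after a 5 h pre-incubation; beta-lactamase activity was then detected by FRET substrate fluorescence.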

[3] = target: Peroxisome proliferator-activated receptor gamma (Homo sapiens) (UniProt P37231); assay: qHTS assay to identify small molecule antagonists of the peroxisome proliferator-activated receptor gamma (PPARg) signaling pathway (AID 743191; calls by dose curve; further: series mostly up to about 63 µM; nearly all actives have a fitted effect of over 30% in size)
Procedure, shortened: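 GeneBLAzer PPARg UAS-bla HEK293H cells carrying a UAS-driven beta-lactamase reporter were plated at 3000 cells/well, preincubated 5 h at 37C, then given compound for 17 h at 37C; LiveBLAzer B/G FRET substrate was read after 1 h at room temperature.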

[4] = qHTS assay to identify small molecule antagonists of the peroxisome proliferator-activated receptor gamma (PPARg) signaling pathway - cell viability counter screen (AID 743194); further: nearly all actives have a fitted effect of over 55% in size
Procedure, shortened: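 PPARg-UAS-bla HEK293H cells were plated, rested 5 h at 37 C, then treated with compounds plus rosiglitazone (50 nM final) for 17 h at 37 C; viability was then read by CellTiter-Glo luminescence after 30 min at room temperature.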

[5] = qHTS assay for small molecule agonists of the antioxidant response element (ARE) signaling pathway (AID 743202; active means well fitted activation curve with a large enough effect in the signal ratio in the repeat runs, not every such curve was filed as active; the % refers to the signal ratio)
Procedure, shortened: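 Read-out: LiveBLAzer B/G FRET substrate fluorescence after 2 h at room temperature, following 16 h compound treatment at 37 C of HepG2 cells carrying an ARE-driven beta-lactamase reporter.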

[6] = qHTS assay for small molecule agonists of the antioxidant response element (ARE) signaling pathway - cell viability counter screen (AID 743203; calls by dose curve; further: nearly all actives have a fitted effect of over 55% in size)
Procedure, shortened: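 Cells (ARE-bla HepG2, 2,000/well) receive DMSO-dissolved compounds after a 5 hrs rest. Plates incubate 16 hrs at 37C/5% CO2. CellTiter-Glo luminescence is then recorded after 30 min at room temperature.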

[7] = qHTS assay for small molecule activators of the heat shock response signaling pathway - cell viability counter screen (AID 743209); further: nearly all actives have a fitted effect of over 50% in size; further: potency means the concentration at half of the fitted maximal effect
Procedure, shortened: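 Quantitative HTS format, Tox21 10K library. HeLa cells carrying an HSE-driven beta-lactamase reporter were treated 5 h at 37 C, then assessed for viability by CellTiter-Glo luminescence.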

[8] = qHTS assay for small molecule activators of the heat shock response signaling pathway (AID 743210; active means well fitted activation curve with a large enough effect in the signal ratio in the repeat runs, with a control signal flat, not every such curve was filed as active; the % refers to the signal ratio; further: series mostly up to about 63 µM)
Procedure, shortened: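 HSE-bla HeLa cells (beta-lactamase reporter under heat shock response elements) were exposed to compounds for 5 h at 37 C, then loaded with LiveBLAzer B/G FRET substrate for 2.5 h at room temperature before fluorescence reading.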

[9] = qHTS assay to identify small molecule agonists of the peroxisome proliferator-activated receptor delta (PPARd) signaling pathway - cell viability counter screen (AID 743211); further: nearly all actives have a fitted effect of over 55% in size; further: potency means the concentration at half of the fitted maximal effect
Procedure, shortened: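 Tox21 library compounds, delivered in DMSO, were incubated 17 h with PPARd-bla HEK293H cells; cytotoxicity was taken from CellTiter-Glo luminescence read 30 min after reagent addition.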

[10] = qHTS assay to identify small molecule that activate the aryl hydrocarbon receptor (AhR) signaling pathway - cell viability counter screen (AID 743086);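 further: HepG2 liver cells carrying the AhR DRE luciferase reporter; series mostly up to about 70 µM; nearly all actives have a fitted effect of over 45% in size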
Procedure, shortened: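 HepG2-AhR-luc (HG2L7.5c1) cells, 4000/well, were preincubated 5 h at 37C, exposed to compound in qHTS format for 24 hr at 37C, then given CellTiter-Fluor for 30 min; viability was read as fluorescence in the reporter wells.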

SMILES: O=C1CC[C@@H](C(=O)O)N1
- Potency [1]: inactive
- outcome [2]: inactive
- Potency [3]: inactive
- Potency [4]: inactive
- Potency [5]: inactive
- Potency [6]: inactive
- Potency [7]: inactive
- Potency [8]: inactive
- Potency [9]: inactive

SMILES: O=c1[nH][nH]c(=O)c2cc([N+](=O)[O-])ccc12
- Potency [1]: inactive
- outcome [2]: inactive
- Potency [3]: inactive
- Potency [4]: inactive
- Potency [5]: inactive
- Potency [6]: inactive
- Potency [8]: inactive
- Potency [9]: inactive

SMILES: CCN(CC)CCOc1ccccc1C(=O)CCc1ccccc1
- Potency [1]: inactive
- Potency [10]: inactive
- Potency [4]: inactive
- Potency [6]: inactive
- Potency [7]: inactive
- Potency [8]: inactive

SMILES: CNS(=O)(=O)c1cc(C(=O)N2CCC(CCN3C4CCC3CC(n3c(C)nc5ccccc53)C4)(c3cccc(F)c3)CC2)c(Cl)cc1F (centres undefined)
- Potency [1]: inactive
- Potency [9]: 8.71 µM (active)

SMILES: O=[N+]([O-])C1(Br)COCOC1
- Potency [1]: inactive
- outcome [2]: inactive
- Potency [7]: 49 µM (active)

SMILES: CC(C)(O)CCc1ccccc1
- Potency [10]: inactive
- outcome [2]: inactive
- Potency [3]: inactive
- Potency [4]: inactive
- Potency [5]: inactive
- Potency [6]: inactive
- Potency [7]: inactive
- Potency [8]: inactive

SMILES: CCCCOC(=O)CCCCC(=O)OCCCC
- Potency [1]: inactive
- outcome [2]: inactive
- Potency [4]: inactive
- Potency [5]: inactive
- Potency [6]: inactive
- Potency [7]: inactive
- Potency [8]: inactive
- Potency [9]: inactive
